Screening data: PubChem BioAssay, National Center for Advancing Translational Sciences (NCATS)
RORgamma inh = qHTS for inhibitors of ROR gamma transcriptional activity; Nuclear receptor ROR-gamma (Mus musculus), P51450; Drosophila S2 Gal4-RORgamma UAS-luciferase reporter, 20 h; Potency, µM (series often up to 53.6 µM), without a hit: at the top dose activity change, negative = inhibition, actives largely listed as inhibitors; 5.4% of 310,000 active; AID 2551, 2010; also: potency is read from the fitted curve at half-maximal effect; % is scaled to controls: 0 for no effect and ±100 for the full control effect; nearly all actives have a fitted effect of over 60% in size
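Luciferase reporter read in Schneider cells carrying Gal4-RORγ (mouse) and UAS-Photinus luciferase; cells given compound 1 h before 700 uM copper sulfate induction, then incubated 20 h at ambient temperature.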
p53 reactivation = qHTS assay for re-activators of p53 using a Luc reporter | H1299 p53-A138V BP100-luciferase reporter, luminescence, 24 h | Potency, µM (titrated, usually from 92.2 µM), inactives show top-dose activity change, positive = activation, hits mostly activators | 0.063% of 320,000 active; also: potency is read from the fitted curve at half-maximal effect; % of control where 0% means no effect; nearly all actives have a fitted effect of over 45% in size
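H1299 (p53-null), stable ts p53-A138V + BP100-Luc; 1000 cells/well, Opti-MEM/10% FBS; cpd 4 pt, 1:5; 24 h, 37 deg C, 5% CO2; detection reagent 10 min RT; luminescence.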
CtBP-E1A inh = qHTS Assay for Inhibitors of the CtBP/E1A Interaction; AlphaScreen GST-E1A/His-CtBP binding, 1536-well; stronger effect = lower value; activity change, % (no concentration beside the values); 0.49% of 340,000 active; AID 651724, 2012; CtBP / adenovirus E1A interaction (AlphaScreen); in the data active = activity change below about -65%; inconclusive = mostly about -30% to -63%; also: % is scaled to controls: 0 for no effect and ±100 for the full control effect
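GST-E1A and His-tagged CtBP (125 nM each as 5X stock) were preincubated with pin-transferred compound for 2 h at 37 °C in the dark, then glutathione donor and nickel acceptor beads were added for 1 h before AlphaScreen reading.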
VP16 counter = VP16 counterscreen qHTS for inhibitors of ROR gamma transcriptional activity. Drosophila S2 Gal4-VP16 UAS-luciferase, luminescence, 20 h. Potency, µM (doses to about 53.6 µM), inactives show at the highest dose activity, negative = inhibition, actives largely listed as inhibitors. 3.5% of 310,000 active;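 also: Gal4-VP16 expression switched on by copper sulfate through the metallothionein promoter; potency is read from the fitted curve at half-maximal effect; % is scaled to controls: 0 for no effect and ±100 for the full control effect; nearly all actives have a fitted effect of over 50% in size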
Six1-Eya2 blk = qHTS Assay for Inhibitors of the Six1/Eya2 Interaction; activity change, % (test concentration not listed); AlphaScreen GST-Six1/His-Eya2 binding, biochemical; stronger effect = lower value; 0.56% of 360,000 active; in the data active = activity change below about -65%; inconclusive = mostly about -30% to -63%; also: % is scaled to controls: 0 for no effect and ±100 for the full control effect
Target sequence (O00167 whole entry, looked up): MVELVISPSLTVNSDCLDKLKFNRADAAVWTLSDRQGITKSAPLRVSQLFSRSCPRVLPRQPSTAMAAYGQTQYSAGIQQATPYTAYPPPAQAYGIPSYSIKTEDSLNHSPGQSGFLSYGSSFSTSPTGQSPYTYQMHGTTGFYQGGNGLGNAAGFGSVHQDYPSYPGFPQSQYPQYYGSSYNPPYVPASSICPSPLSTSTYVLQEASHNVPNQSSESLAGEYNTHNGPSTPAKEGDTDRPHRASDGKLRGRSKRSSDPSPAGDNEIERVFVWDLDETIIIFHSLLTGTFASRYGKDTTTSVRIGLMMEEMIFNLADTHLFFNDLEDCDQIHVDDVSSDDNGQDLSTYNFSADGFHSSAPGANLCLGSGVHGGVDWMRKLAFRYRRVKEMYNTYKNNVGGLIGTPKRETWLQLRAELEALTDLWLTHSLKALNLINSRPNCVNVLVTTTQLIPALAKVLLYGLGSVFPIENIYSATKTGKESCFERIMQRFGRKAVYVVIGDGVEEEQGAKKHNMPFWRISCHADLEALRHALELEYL
Target sequence (Q15475 whole entry, looked up): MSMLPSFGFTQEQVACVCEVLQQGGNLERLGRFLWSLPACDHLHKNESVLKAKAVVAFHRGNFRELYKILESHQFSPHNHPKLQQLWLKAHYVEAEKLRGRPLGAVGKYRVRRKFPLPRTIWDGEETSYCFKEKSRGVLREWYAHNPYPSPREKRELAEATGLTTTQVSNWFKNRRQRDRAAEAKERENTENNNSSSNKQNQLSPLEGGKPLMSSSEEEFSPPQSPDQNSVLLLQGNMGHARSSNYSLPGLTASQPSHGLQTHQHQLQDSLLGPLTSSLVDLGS
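GST-Six1 + His-Eya2 (5X stock: 250/500 nM); Tris pH 8.0, 300 mM NaCl, 0.05% BSA, 0.02% Tween 20; GSH donor/Ni acceptor beads; 1 h 37 °C dark; AlphaScreen readout.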
* = called active by the depositor; ? = inconclusive; . = no result shown; [ ] = remark or other dose. The list is not random: actives were taken first. Their share in the collection is about 5.4%. Unless noted, calls follow the shape of the dose curve; as a rule, active = well fitted curve in the direction sought with a large enough effect; inconclusive = small, poorly fitted or top-dose-only effect, or another doubt; inactive = no such curve, though single readings can be large; an effect the other way counts as inactive or inconclusive.

SMILES	RORgamma inh	p53 reactivation	CtBP-E1A inh	VP16 counter	Six1-Eya2 blk
C[C@]12CC[C@@H]3c4ccc(O)c(O)c4CC[C@H]3[C@@H]1CC[C@@H]2O	?	.	-6	-4%	-4
O=c1[nH]c(=S)n(CCC2=CCCCC2)c(O)c1C=NCc1cccnc1	-24%	9%	.	-7%	.
O=C1C=CC(=O)C(Cl)=C1	11µM*	.	.	?	.
Cc1c(C(=O)c2cccc3ccccc23)c2cccc3c2n1[C@@H](CN1CCOCC1)CO3	-19%	.	.	-3%	.
Oc1c(Cl)cc(Cl)cc1CN1CCN(Cc2ccccc2)CC1	-27%	3%	-6	-13%	-73*
C=C(C)C1CCC(C)=CC1c1c(OC)cc(C)cc1OC (stereo unspecified)	-1%	.	.	11%	.
COc1cc([C@H]2c3cc4c(cc3[C@@H](O)[C@@H]3COC(=O)[C@H]23)OCO4)cc(OC)c1OC	-24%[16.9 µM]	.	.	-9%[17 µM]	.
CCN(CC)CCCN=Cc1c(O)n(Cc2ccc(F)cc2)c(=O)[nH]c1=O	0%	1%	10	-1%	4
O=c1ccc(=O)[nH][nH]1	6%	.	.	20%	.
ClC(Cl)c1ccccc1	15%	.	.	7%	.
CN1CCN(c2ccc([N+](=O)[O-])c3no[n+]([O-])c23)CC1	1.3µM*	-16%	-1	5.6µM*	3
C=Cn1ccnc1P(=S)(c1nccn1C=C)C1CCCCC1	10µM*	-1%	-9	?	-1
CC(C)CCNC(=O)CNC(=O)[C@@H](C)NC(=O)[C@@H](N)Cc1ccc(O)cc1	-3%	.	.	-5%	.
C[C@@H]1C[C@H](C)C[C@H](C)[C@@H](O)CC(=O)O[C@H]([C@H]2CCC[C@H]2C(=O)O)C/C=C/C=C(/C#N)[C@H](O)[C@@H](C)C1	0.028µM*	.	.	?	.
NC(N)=NN=C(/C=C/c1ccc([N+](=O)[O-])o1)/C=C/c1ccc([N+](=O)[O-])o1	5µM*	.	.	?	.
CC(Cc1ccc(C(C)(C)C)cc1)CN1CCCCC1 (stereo unspecified)	-7%	.	.	-2%	.
COc1cc2c(cc1OC)C1C(=O)c3c(cc4c(c3O)C=CC(C)(C)O4)OC1CO2 (stereo unspecified)	2.8µM*	.	.	1µM*	.
Cc1cccc(-n2c(=S)[nH]c3ccccc3c2=O)n1	13µM*	-1%	2	?	2
CCC(=NCc1ccco1)c1c(O)n(C2CCCCC2)c(=O)[nH]c1=O	?	0%	-5	-10%	-11
CSCC[C@H](NC(=O)[C@@H](NC(=O)CNC(=O)[C@H](CC(=O)O)NC(=O)[C@H](CCSC)NC(=O)[C@@H](N)Cc1ccc(O)cc1)[C@@H](C)O)C(=O)N[C@@H](CO)C(=O)N[C@@H](CCC(N)=O)C(=O)N[C@H](C(=O)O)C(C)C	4%	.	.	1%	.
CC(=O)O[C@H]1C(=O)[C@@]2(C)C([C@H](OC(=O)c3ccccc3)[C@]3(O)C[C@H](OC(=O)[C@H](O)[C@@H](NC(=O)Cc4ccccc4)c4ccccc4)C(C)=C1C3(C)C)[C@]1(OC(C)=O)CO[C@@H]1C[C@@H]2O (stereo partly specified)	?	6%	-7	13µM*	-6
CCC1CN2CCC1CC2C(Oc1cc2ccccc2c2ccccc12)c1ccnc2ccc(O)cc12 (stereo unspecified)	1%[10 µM]	.	.	-3%[10 µM]	.
O=C(N/N=C\C1C(=O)NC(=S)N(c2ccccc2)C1=O)c1ccc(O)cc1 (stereo unspecified)	1.4µM*	29%	?	2.5µM*	?
CCC1CN2CCc3cc(OC)c(OC)cc3C2CC1CC1NCCc2c1[nH]c1ccc(O)cc21 (stereo unspecified)	.	.	-15	.	?
C[C@]12CC[C@H]3[C@@H](CC[C@@]45O[C@@H]4C(=O)C(C#N)C[C@]35C)[C@@H]1CC[C@@H]2O (stereo partly specified)	?	.	.	7%	.
SMILES	RORgamma inh	p53 reactivation	CtBP-E1A inh	VP16 counter	Six1-Eya2 blk
CC[C@]1(O)CC[C@H]2[C@@H]3CCC4=CCCC[C@@H]4[C@H]3CC[C@@]21C	1%	.	.	4%	.
CC1OC(OC2C(O)CC(OC3C(O)CC(OC4CCC5(C)C(CCC6C5CCC5(C)C(C7=CC(=O)OC7)CCC65O)C4)OC3C)OC2C)CC(O)C1O (stereo unspecified)	1.1µM*	.	.	-7%	.
S=C1Nc2ccccc2Sc2ccccc21	2µM*	-7%	8	5µM*	-14
O=C1NC(=S)N(c2ccc(F)cc2)C(=O)/C1=C\c1ccoc1	-13%	2%	-9	-2%	-72*
CCCCCn1c(=O)c(C(=O)NCc2ccc(Cl)cc2)c(O)c2ccccc21	10µM*	.	1	13µM*	2
Cc1ccc(-n2c(O)c(/C=N/NC(=O)c3ccncc3)c(=O)[nH]c2=O)cc1	40%	9%	.	4%	?
Clc1cc(Cl)c(Cl)c(Cl)c1	14%	.	.	-16%	.
CN(C)c1ccc(/C=C2\CCCN=C2c2cccnc2)cc1	-37%	.	.	1%	.
C[C@H](N)Cc1c[nH]c2ccc(OCc3cccs3)cc12	0%	.	.	3%	.
CCn1ccnc1CN1CCCC(C(=O)c2ccc(OC)cc2OC)C1 (stereo unspecified)	3.5µM*	0%	4	6.3µM*	-6
C=C1C(=O)O[C@@H]2C[C@@H](C)[C@@H]3C=CC(=O)[C@@]3(C)[C@@H](OC(=O)CC(=O)O[C@H]3[C@@H]4C(=C)C(=O)O[C@@H]4C[C@@H](C)[C@@H]4C=CC(=O)[C@]43C)[C@H]12	1.1µM*	-14%	-29	0.63µM*	?
CC[C@H](C)[C@H](NC(=O)[C@@H](N)Cc1ccc(O)cc1)C(=O)NCC(=O)N[C@@H](CO)C(=O)N[C@@H](CCCN=C(N)N)C(N)=O	15%	.	.	-8%	.
C=C1C(=O)O[C@H]2C[C@@H](C)[C@@H]3C=CC(=O)[C@@]3(C)C[C@H]12	6.3µM*	-16%	3	10µM*	3
Cn1c(O)c(C2=NNC(c3ccc(Cl)cc3)C2)c(=O)n(C)c1=O (stereo unspecified)	7.1µM*	-1%	-1	5µM*	-6
C[C@]12CC[C@@H]3c4cc(O)c(O)cc4CC[C@H]3[C@@H]1CC[C@@H]2O	13µM*	.	0	?	-15
O=C(N/N=C/c1c(O)n(CCC2=CCCCC2)c(=S)[nH]c1=O)c1ccccc1	5µM*	30%	-28	?	-30
ClCC(Cl)CCl	2%	.	.	-1%	.
O=C(/C=C/c1ccc(Br)cc1)NC(=S)N1C[C@H]2C[C@H](C1)c1cccc(=O)n1C2	18µM*	.	-10	-9%	-1
Clc1ccc(C(c2ccc(Cl)cc2)C(Cl)Cl)cc1	35%	.	.	1%	.
Cc1ccc(OCCOc2cccc(C=C3C(=O)NC(=O)NC3=O)c2)c(C)c1	7.9µM*	-47%	36	4µM*	17
C=C1C(=O)OC2C1CCC(C)C1(O)C=CC(=O)C21C (stereo unspecified)	.	.	2	.	0
NC(Cc1ccc(F)cc1)c1csc(Nc2ncccn2)n1 (stereo unspecified)	.	.	-68*	.	?
CC(C)c1oc(=O)cc2c1[C@@H](O)[C@H]1OC(=O)[C@@]3(C)CC[C@@H](O)[C@@]2(C)C13 (stereo partly specified)	20µM*	2%	-1	5µM*	1
COc1cc2c(cc1OC)-c1c(OC)c(OC)c(CO)c3c1C(C2)N(C)CC3 (stereo unspecified)	2%	.	.	6%	.
